What was measured:
Assay in all cases: DAPPL (digital affinity profiling via proximity ligation, sequencing); 10 mM Tris-HCl pH 7.5, 50 mM NaCl, 1 mM DTT, 4% glycerol, room temperature, 30 min; GST-TFs on glutathione beads, 16-mer random dsDNA library, 0.1% formaldehyde crosslink after washing; high values mean tight binding
FEV = target: T1, FEV (Homo sapiens, UniProt Q99581 1-238); conditions: protein: recombinant; tags: N-terminal GST; dsDNA, one strand shown
T1 sequence: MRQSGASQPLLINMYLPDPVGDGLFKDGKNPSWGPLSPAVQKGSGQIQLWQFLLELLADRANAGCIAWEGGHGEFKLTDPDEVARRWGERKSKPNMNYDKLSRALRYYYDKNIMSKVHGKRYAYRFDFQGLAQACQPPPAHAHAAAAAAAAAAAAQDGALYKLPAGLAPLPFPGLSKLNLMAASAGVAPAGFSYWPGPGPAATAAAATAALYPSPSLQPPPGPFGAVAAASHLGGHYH
Method in brief: (§1)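 Binding signal is defined as a hexamer's read frequency for one factor over its frequency for the tag-only sample. To obtain reads, GST-fused human transcription factors were expressed in yeast, captured on glutathione beads, barcoded with DNA and pooled with that sample. Pools met 200 nmole of a 16-mer random double-stranded DNA library in Tris/NaCl/DTT/glycerol buffer for 30 min at room temperature before washing, 0.1% formaldehyde crosslinking, proximity ligation (BsaI/T4 ligase, 1 h, 37 °C), PCR and Illumina NextSeq500 sequencing.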

ETV5 = ETV5 (Homo sapiens, UniProt P41161 1-510); conditions: protein: recombinant; tags: N-terminal GST; dsDNA, one strand shown
ETV5, sequence (P41161 whole entry): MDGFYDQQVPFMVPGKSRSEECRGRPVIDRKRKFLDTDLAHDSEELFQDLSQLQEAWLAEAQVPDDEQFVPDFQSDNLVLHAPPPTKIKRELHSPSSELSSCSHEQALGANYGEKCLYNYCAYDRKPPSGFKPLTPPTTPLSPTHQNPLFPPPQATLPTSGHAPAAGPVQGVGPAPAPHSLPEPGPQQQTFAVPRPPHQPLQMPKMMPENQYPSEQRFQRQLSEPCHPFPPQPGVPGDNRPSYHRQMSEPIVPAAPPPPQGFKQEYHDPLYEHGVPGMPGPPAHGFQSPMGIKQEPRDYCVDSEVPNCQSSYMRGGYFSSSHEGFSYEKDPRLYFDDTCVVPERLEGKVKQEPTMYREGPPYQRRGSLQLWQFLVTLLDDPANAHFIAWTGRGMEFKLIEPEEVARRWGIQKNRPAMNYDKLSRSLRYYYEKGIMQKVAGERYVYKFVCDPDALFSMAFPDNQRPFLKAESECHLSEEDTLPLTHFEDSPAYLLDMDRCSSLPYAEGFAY
Method in brief: as §1

HSF1 = HSF1 (Homo sapiens, UniProt Q00613 1-529); conditions: protein: recombinant; tags: N-terminal GST; chain copies: 3; dsDNA, one strand shown
HSF1, sequence (Q00613 whole entry): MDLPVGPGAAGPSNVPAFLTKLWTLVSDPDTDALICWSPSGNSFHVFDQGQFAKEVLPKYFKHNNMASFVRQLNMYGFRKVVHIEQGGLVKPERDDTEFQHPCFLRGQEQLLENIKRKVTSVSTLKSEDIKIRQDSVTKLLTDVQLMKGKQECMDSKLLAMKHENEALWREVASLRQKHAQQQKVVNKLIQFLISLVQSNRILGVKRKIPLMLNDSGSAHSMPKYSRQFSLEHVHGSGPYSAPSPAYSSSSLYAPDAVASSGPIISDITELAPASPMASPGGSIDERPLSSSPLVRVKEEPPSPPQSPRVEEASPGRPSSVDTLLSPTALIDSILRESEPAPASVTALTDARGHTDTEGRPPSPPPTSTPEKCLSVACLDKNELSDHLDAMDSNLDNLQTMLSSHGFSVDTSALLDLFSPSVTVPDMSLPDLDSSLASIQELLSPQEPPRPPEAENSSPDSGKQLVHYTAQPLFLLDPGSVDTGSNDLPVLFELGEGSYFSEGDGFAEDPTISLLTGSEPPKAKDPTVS
Method in brief: as §1

SPIC = target: T2, SPIC (Homo sapiens, UniProt Q8N5J4 1-248); conditions: protein: recombinant; tags: N-terminal GST; dsDNA, one strand shown
T2 sequence: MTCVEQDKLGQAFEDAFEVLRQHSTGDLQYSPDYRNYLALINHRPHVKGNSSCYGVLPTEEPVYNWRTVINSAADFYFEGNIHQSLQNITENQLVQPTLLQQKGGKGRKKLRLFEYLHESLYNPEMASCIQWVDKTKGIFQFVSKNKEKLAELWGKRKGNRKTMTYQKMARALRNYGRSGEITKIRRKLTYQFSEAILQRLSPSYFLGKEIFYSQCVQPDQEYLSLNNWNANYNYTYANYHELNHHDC
Method in brief: as §1

ELF4 = ELF4 (Homo sapiens, UniProt Q99607 1-663); conditions: protein: recombinant; tags: N-terminal GST; dsDNA, one strand shown
ELF4, sequence (Q99607 whole entry): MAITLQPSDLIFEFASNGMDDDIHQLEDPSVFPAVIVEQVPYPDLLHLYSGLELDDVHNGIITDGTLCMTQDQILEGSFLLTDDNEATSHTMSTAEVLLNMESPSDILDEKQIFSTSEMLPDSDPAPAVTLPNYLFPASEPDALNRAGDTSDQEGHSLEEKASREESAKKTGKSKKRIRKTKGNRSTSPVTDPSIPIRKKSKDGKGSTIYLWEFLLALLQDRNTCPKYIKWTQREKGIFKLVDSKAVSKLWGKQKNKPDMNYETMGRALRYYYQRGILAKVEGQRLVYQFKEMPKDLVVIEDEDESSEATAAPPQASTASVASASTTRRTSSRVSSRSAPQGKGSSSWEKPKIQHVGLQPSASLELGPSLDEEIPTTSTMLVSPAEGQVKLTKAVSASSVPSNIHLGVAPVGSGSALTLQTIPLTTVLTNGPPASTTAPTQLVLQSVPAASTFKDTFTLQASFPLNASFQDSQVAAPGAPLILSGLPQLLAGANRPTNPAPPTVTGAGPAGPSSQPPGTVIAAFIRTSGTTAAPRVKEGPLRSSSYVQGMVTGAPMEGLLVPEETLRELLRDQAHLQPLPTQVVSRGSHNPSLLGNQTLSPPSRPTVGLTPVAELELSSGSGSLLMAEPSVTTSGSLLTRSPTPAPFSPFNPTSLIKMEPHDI
Method in brief: as §1

ELK4 = target: T3, ELK4 (Homo sapiens, UniProt P28324-2 1-405); conditions: protein: recombinant; tags: N-terminal GST; dsDNA, one strand shown
T3 sequence: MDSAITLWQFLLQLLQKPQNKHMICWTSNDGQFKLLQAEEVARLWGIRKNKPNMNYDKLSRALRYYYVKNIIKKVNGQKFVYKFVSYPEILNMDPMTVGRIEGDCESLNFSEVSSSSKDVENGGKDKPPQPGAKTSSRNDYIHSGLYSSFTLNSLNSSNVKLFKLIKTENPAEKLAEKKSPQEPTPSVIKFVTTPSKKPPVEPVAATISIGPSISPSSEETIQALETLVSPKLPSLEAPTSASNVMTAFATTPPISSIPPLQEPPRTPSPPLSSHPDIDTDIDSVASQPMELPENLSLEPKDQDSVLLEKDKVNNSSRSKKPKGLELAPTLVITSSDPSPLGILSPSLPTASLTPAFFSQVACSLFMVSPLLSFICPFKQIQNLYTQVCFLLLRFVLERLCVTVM
Method in brief: as §1

ETV2 = target: T4, ETV2 (Homo sapiens, UniProt O00321 1-342); conditions: protein: recombinant; tags: N-terminal GST; dsDNA, one strand shown
T4 sequence: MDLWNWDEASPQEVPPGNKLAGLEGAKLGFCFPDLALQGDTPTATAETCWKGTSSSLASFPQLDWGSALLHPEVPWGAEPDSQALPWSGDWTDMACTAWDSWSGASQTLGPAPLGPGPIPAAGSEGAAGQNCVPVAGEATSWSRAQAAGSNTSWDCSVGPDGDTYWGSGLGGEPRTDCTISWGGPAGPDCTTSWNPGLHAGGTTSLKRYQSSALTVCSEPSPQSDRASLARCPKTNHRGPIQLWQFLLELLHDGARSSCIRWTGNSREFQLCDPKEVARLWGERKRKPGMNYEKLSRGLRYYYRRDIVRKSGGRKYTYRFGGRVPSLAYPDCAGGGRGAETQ
Method in brief: as §1

ELF3 = target: T5, ELF3 (Homo sapiens, UniProt P78545 1-371); conditions: protein: recombinant; tags: N-terminal GST; dsDNA, one strand shown
T5 sequence: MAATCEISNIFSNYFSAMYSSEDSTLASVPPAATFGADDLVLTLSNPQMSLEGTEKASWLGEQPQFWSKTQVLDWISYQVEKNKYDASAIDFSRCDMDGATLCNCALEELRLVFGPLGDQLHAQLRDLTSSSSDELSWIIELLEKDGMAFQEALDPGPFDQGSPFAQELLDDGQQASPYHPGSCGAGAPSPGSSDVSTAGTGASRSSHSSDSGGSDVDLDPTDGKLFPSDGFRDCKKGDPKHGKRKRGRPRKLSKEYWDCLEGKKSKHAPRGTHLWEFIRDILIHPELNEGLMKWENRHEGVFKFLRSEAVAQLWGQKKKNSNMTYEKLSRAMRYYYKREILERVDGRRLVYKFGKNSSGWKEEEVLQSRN
Method in brief: as §1

CRX = CRX (Homo sapiens, UniProt O43186 1-299); conditions: protein: recombinant; tags: N-terminal GST; dsDNA, one strand shown
CRX, sequence (O43186 whole entry): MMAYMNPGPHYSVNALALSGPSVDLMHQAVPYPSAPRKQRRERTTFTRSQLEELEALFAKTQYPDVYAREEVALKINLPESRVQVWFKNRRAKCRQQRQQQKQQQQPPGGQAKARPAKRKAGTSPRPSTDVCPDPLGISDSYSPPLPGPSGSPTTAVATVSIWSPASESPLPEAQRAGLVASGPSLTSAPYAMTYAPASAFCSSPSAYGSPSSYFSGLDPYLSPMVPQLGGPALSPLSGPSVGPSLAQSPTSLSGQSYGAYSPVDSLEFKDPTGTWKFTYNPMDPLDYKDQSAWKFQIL
Method in brief: as §1

ETV1 = ETV1 (Homo sapiens, UniProt P50549 1-477); conditions: protein: recombinant; tags: N-terminal GST; dsDNA, one strand shown
ETV1, sequence (P50549 whole entry): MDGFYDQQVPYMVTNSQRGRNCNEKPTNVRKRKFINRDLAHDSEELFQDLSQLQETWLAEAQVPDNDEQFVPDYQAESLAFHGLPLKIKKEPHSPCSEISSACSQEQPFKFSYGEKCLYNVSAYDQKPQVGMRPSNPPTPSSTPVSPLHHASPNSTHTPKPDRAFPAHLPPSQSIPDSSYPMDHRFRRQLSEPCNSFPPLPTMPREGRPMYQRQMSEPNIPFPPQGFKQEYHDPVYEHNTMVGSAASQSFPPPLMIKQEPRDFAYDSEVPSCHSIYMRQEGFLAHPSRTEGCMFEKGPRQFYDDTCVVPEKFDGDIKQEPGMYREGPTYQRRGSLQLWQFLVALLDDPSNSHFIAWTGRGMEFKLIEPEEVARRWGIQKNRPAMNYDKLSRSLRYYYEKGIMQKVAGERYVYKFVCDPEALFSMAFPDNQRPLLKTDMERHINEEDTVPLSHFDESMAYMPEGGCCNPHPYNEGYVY
Method in brief: as §1

ERF = target: T6, ERF (Homo sapiens, UniProt P50548 1-548); conditions: protein: recombinant; tags: N-terminal GST; dsDNA, one strand shown
T6 sequence: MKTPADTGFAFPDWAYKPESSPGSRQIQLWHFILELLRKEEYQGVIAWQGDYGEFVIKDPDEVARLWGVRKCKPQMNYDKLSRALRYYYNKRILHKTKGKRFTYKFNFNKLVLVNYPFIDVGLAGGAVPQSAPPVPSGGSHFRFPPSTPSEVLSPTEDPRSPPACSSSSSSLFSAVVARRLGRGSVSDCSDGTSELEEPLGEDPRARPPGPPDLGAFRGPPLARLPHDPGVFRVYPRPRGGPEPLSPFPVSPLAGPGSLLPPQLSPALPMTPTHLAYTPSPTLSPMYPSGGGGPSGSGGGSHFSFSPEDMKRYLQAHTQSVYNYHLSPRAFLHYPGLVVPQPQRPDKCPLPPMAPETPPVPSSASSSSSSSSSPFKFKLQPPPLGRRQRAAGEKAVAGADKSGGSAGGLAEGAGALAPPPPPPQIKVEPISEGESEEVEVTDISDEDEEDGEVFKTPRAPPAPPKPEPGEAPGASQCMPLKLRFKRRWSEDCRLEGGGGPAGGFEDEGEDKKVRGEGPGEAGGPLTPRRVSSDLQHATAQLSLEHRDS
Method in brief: as §1

ETV3L = target: T7, ETV3L (Homo sapiens, UniProt Q6ZN32 1-361); conditions: protein: recombinant; tags: N-terminal GST; dsDNA, one strand shown
T7 sequence: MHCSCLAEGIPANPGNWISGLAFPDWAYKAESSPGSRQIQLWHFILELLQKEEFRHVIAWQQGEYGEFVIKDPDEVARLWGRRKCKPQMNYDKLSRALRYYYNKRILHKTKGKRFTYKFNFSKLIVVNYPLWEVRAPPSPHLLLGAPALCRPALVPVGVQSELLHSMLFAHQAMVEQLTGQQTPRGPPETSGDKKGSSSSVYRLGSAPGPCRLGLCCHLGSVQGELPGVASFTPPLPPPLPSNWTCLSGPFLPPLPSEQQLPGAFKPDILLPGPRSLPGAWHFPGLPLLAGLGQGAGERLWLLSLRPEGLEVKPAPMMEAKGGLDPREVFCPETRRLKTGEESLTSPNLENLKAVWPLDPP
Method in brief: as §1

ETS2 = target: T8, ETS2 (Homo sapiens, UniProt P15036 1-469); conditions: protein: recombinant; tags: N-terminal GST; dsDNA, one strand shown
T8 sequence: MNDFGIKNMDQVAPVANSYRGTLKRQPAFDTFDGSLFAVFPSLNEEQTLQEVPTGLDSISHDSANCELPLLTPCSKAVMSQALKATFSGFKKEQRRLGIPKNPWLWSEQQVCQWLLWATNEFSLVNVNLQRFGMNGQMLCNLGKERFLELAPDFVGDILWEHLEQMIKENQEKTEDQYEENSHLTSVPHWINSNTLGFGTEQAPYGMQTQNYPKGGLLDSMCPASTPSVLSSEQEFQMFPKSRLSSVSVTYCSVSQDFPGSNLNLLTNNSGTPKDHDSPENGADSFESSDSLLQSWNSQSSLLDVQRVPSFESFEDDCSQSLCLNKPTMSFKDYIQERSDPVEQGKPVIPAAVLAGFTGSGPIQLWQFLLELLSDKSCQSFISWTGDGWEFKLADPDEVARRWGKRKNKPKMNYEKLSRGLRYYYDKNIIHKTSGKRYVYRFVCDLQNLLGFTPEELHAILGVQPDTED
Method in brief: as §1

SPDEF = target: T9, SPDEF (Homo sapiens, UniProt O95238 1-335); conditions: protein: recombinant; tags: N-terminal GST; dsDNA, one strand shown
T9 sequence: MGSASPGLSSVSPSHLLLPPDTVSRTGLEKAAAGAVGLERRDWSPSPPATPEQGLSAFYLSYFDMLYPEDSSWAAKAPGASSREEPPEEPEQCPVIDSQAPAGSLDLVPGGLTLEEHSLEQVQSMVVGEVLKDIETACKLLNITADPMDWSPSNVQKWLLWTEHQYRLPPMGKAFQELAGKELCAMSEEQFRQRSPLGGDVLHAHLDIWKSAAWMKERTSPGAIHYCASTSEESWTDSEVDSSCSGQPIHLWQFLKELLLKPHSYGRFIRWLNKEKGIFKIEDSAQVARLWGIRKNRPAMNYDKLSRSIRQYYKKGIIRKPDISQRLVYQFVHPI
Method in brief: as §1

ETV7 = target: T10, ETV7 (Homo sapiens, UniProt Q9Y603 1-341); conditions: protein: recombinant; tags: N-terminal GST; dsDNA, one strand shown
T10 sequence: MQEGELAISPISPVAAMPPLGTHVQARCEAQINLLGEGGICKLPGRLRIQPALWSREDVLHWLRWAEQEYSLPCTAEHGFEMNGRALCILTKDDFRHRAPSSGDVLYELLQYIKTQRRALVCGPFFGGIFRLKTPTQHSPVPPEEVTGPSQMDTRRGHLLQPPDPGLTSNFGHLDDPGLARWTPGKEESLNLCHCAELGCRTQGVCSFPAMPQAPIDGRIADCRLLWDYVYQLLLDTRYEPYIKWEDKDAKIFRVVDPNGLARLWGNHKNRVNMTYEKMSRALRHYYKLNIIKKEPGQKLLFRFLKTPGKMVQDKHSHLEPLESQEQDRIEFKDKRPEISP
Method in brief: as §1

ELF5 = target: T11, ELF5 (Homo sapiens, UniProt Q9UKW6-2 1-255); conditions: protein: recombinant; tags: N-terminal GST; dsDNA, one strand shown
T11 sequence: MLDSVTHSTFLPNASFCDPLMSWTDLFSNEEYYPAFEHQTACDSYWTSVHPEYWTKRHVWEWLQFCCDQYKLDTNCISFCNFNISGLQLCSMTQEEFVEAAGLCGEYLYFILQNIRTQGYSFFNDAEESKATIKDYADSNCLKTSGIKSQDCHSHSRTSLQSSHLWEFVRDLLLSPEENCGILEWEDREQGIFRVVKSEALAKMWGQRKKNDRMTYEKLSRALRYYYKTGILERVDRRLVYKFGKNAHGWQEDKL
Method in brief: as §1

ETV3 = target: T12, ETV3 (Homo sapiens, UniProt P41162-2 1-143); conditions: protein: recombinant; tags: N-terminal GST; dsDNA, one strand shown
T12 sequence: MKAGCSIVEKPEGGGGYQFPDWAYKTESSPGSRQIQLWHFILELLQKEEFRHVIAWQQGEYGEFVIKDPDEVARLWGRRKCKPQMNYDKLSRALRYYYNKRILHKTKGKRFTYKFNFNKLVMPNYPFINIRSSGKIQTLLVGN
Method in brief: as §1

ETV6 = ETV6 (Homo sapiens, UniProt P41212 1-452); conditions: protein: recombinant; tags: N-terminal GST; dsDNA, one strand shown
ETV6, sequence (P41212 whole entry): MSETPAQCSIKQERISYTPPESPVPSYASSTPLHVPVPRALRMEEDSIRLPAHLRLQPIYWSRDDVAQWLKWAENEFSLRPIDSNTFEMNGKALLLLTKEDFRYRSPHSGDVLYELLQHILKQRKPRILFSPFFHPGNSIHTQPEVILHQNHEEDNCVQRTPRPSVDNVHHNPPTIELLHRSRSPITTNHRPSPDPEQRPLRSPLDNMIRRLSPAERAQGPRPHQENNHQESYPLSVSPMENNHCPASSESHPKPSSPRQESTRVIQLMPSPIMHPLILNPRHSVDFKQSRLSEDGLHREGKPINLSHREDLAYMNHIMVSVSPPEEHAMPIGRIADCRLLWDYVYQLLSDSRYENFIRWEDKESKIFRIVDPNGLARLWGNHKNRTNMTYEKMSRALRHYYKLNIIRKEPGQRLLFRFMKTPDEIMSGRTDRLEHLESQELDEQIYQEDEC
Method in brief: as §1

Question: Which results are given for CTGCCT?
Answer: binding signal (FEV): 1.2 fold enrichment (6-mer frequency, TF over GST control); binding signal (ETV5): 1.18 fold enrichment (6-mer frequency, TF over GST control); binding signal (HSF1): 1.13 fold enrichment (6-mer frequency, TF over GST control); binding signal (SPIC): 1.07 fold enrichment (6-mer frequency, TF over GST control); binding signal (ELF4): 1.21 fold enrichment (6-mer frequency, TF over GST control); binding signal (ELK4): 1.14 fold enrichment (6-mer frequency, TF over GST control); binding signal (ETV2): 1.15 fold enrichment (6-mer frequency, TF over GST control); binding signal (ELF3): 1.17 fold enrichment (6-mer frequency, TF over GST control); binding signal (CRX): 1.11 fold enrichment (6-mer frequency, TF over GST control); binding signal (ETV1): 1.24 fold enrichment (6-mer frequency, TF over GST control); binding signal (ERF): 1.23 fold enrichment (6-mer frequency, TF over GST control); binding signal (ETV3L): 1.26 fold enrichment (6-mer frequency, TF over GST control); binding signal (ETS2): 1.16 fold enrichment (6-mer frequency, TF over GST control); binding signal (SPDEF): 1.31 fold enrichment (6-mer frequency, TF over GST control); binding signal (ETV7): 1.36 fold enrichment (6-mer frequency, TF over GST control); binding signal (ELF5): 1.29 fold enrichment (6-mer frequency, TF over GST control); binding signal (ETV3): 1.23 fold enrichment (6-mer frequency, TF over GST control); binding signal (ETV6): 1.31 fold enrichment (6-mer frequency, TF over GST control)

— publication PMC7862700, “An all-to-all approach to the identification of sequence-specific readers for epigenetic DNA modifications on cytosine”
